Results taken from PubChem BioAssay AID1347131 (National Center for Advancing Translational Sciences (NCATS), 2019).
Among all 410,000 compounds or so, about 2,000 (0.49%) were called active. Inconclusive results (about 8%) are left out. The full list was thinned out, with actives kept by preference. Unmarked numbers belong to inactive results. Calls come from the whole dose curve; tested in HEK293 reporter line.

Assay: qHTS Assay for Foot and Mouth Disease Virus Antivirals: Primary Screen against the MLPCN compound library; note: nearly all actives have a fitted effect of over 55% in size
Details: FMDV antiviral cell-based qHTS; series mostly up to 57.9 µM; activity, negative = inhibition: at the top concentration
Potency is the fitted concentration of half-maximal effect.

Q: For COc1cccc(-c2nc(CS(=O)(=O)CC(=O)NCCCc3ccccc3)c(C)o2)c1, which “activity, negative = inhibition” value is on record?
A: -31.5%

Q: Which “activity, negative = inhibition” value does the source give for Cc1ccc(-c2nc(CCNC(=O)c3ccco3)cs2)cc1 here?
A: -36.4%

Q: Which Potency does the source give for CN(C)c1ccc(-c2nc3ccccc3c(=O)[nH]2)cc1 here?
A: 20 µM (active)

Q: Which “activity, negative = inhibition” value does the source give for CCN(CC)c1ccc2cc(C(=O)NNC(=O)c3ccc(S(=O)(=O)N4CCCCC4)cc3)c(=O)oc2c1 here?
A: -31%

Q: Which “activity, negative = inhibition” value does the source give for Cc1cc(C)n2nc(SCc3ccc(F)cc3Cl)nc2n1 here?
A: -20.5%

Q: For O=Cc1cc(Cl)ccc1OCCN1CCC(Cc2ccccc2)CC1, which “activity, negative = inhibition” value is on record?
A: -35.1%

Q: With COc1ccccc1Nc1cc(C)nc2c(C)ccc([N+](=O)[O-])c12 as the compound, how does the “activity, negative = inhibition” value read?
A: -34.1%

Q: Which “activity, negative = inhibition” value does the source give for Cc1c(NC(=O)CN2CCN(c3cccc(Cl)c3)CC2)c(=O)n(-c2ccccc2)n1C here?
A: -31.9%

Q: For O=C(Oc1ccc(-c2nc(-c3ccccn3)no2)cc1)c1ccccc1, which Potency is on record?
A: 14.1 µM (active)

Q: For CC(=O)c1ccc(NC(=O)c2ccc(-c3nc(CSc4ccccc4)c(C)o3)cc2)cc1, which “activity, negative = inhibition” value is on record?
A: -33.9%

Q: With Cc1ccc(C(=O)Cn2c3c(sc2=N)CCCC3)cc1 as the compound, how does the Potency read?
A: 7.94 µM (active)

Q: With CCOc1ccc(NC(=O)N(Cc2ccc(CC)cc2)Cc2cn[nH]c2-c2ccc(OC)cc2)cc1 as the compound, how does the “activity, negative = inhibition” value read?
A: -31.5%

Q: With CCc1ccccc1NC(=O)Cn1nc(C)c2nn(-c3ccc(Cl)cc3)c(C)c2c1=O as the compound, how does the “activity, negative = inhibition” value read?
A: -30.7%

Q: For CCOc1ccc(N(Cc2cc3cc(C)ccc3[nH]c2=O)C(=O)c2cccc(Cl)c2)cc1, which “activity, negative = inhibition” value is on record?
A: -31.5%

Q: Which Potency does the source give for C/C(N)=C(/C#N)C(=O)CSc1nc2ccc(C)cc2[nH]1 here?
A: 22.4 µM (active)

Q: With CCc1nnc(NC(=O)c2nc(S(=O)(=O)Cc3ccccc3)ncc2Cl)s1 as the compound, how does the Potency read?
A: 20 µM (active)

Q: For CC(C)(C)OC(=O)N1CCCC(C(=O)Nc2cccc(C(=O)NCc3ccccc3)c2)C1 (stereo not drawn), which “activity, negative = inhibition” value is on record?
A: -40.2%

Q: Which “activity, negative = inhibition” value does the source give for COc1ccccc1NC(=O)C1=C(C)NC(SCC(=O)c2ccccc2)=C(C#N)C1c1ccco1 (stereo not drawn) here?
A: -22.4%

Q: Which “activity, negative = inhibition” value does the source give for CCOC(=O)C1(Cc2ccccc2)CCN(Cc2cccn2-c2cccnc2)CC1 here?
A: -33.3%

Q: With COc1ccc(NC(=O)c2cc(-c3ccccn3)nc3ccccc23)cc1S(=O)(=O)N(C)C as the compound, how does the “activity, negative = inhibition” value read?
A: -35.2%

Q: For CCCn1nc(C(=O)Nc2nc(-c3ccccn3)cs2)c2ccccc2c1=O, which “activity, negative = inhibition” value is on record?
A: -35.2%

Q: With CC(C)Oc1ccc(C(=O)Nc2ccc3oc(-c4ccncc4)nc3c2)cc1 as the compound, how does the “activity, negative = inhibition” value read?
A: -28.6%

Q: Which “activity, negative = inhibition” value does the source give for CC(C)(C)C(=O)Nc1ccc(-c2nc3ccccc3s2)cc1 here?
A: -67.5%

Q: For CC(C)(C)NC(=O)c1ccc(COc2ccc(Cl)cc2Cl)o1, which “activity, negative = inhibition” value is on record?
A: -39.1%

Q: For CC(C)(C)NC(=O)NC(=O)CN1CCN(C(c2ccccc2)c2ccccc2)CC1, which “activity, negative = inhibition” value is on record?
A: -40.2%

Q: For COc1cc(/C=C(\C#N)c2nc3ccccc3[nH]2)cc(Cl)c1OCc1ccccc1Cl, which “activity, negative = inhibition” value is on record?
A: -41.7%

Q: With Cc1ccc(CS(=O)(=O)c2ncc(Cl)c(C(=O)Nc3nc4ccc(F)cc4s3)n2)cc1 as the compound, how does the “activity, negative = inhibition” value read?
A: -48.8%

Q: Which Potency does the source give for Cc1cccnc1NC(=O)c1cc2ccccc2oc1=O here?
A: 10 µM (active)
